Measurements taken from the antibiotic and cytotoxicity screens of Wong et al. (2023).
Hit rate of the full screen: of about 39,000 compounds, about 1,500 (3.8%) were called active. Shown is part of a subset that was picked to be rich in actives.

Tested on: HSkMC (human skeletal muscle cells)
Assay: cytotoxicity call (relative viability < 0.9)
Settings: 10 µM

Row | SMILES | cytotoxicity call
1 | Cc1noc(C)c1S(=O)(=O)N(C)C[C@H]1Oc2ccc(NS(=O)(=O)c3ccccc3)cc2C(=O)N([C@@H](C)CO)C[C@H]1C | inactive
2 | COc1ccc2c3c([nH]c2c1)[C@H](CO)N(C[C@]13CCN(CC1)C(=O)Nc1c(noc1C)C)C(=O)Nc1ccc(cc1)F | inactive
3 | C[C@H]1CN([C@@H](C)CO)C(=O)c2cc(-c3cccc(C#N)c3)cnc2O[C@@H]1CN(C)C(=O)c1cnccn1 | inactive
4 | O=C1c2ccc3c4c(ccc(c24)C(=O)N1CCCCO)C(=O)N(CCCCO)C3=O | active
5 | CC1=C(C(=O)OCCN(Cc2ccccc2)c2ccccc2)[C@H](c2cccc([N+](=O)[O-])c2)C(P2(=O)OCC(C)(C)CO2)=C(C)N1 | inactive
6 | COc1ccc([Si](C)(C)[C@H]2[C@H](CCO)O[C@@]3(C(=O)N(Cc4cccc(N5C(=O)c6cccc7cccc5c67)c4)c4ccccc43)[C@@H]2C)cc1 | inactive
7 | C[C@H](CO)N1C[C@H](C)[C@@H](CN(C)C(=O)Nc2cccc3ccccc23)Oc2ccc(NC(=O)Nc3cccc4ccccc34)cc2C1=O | inactive
8 | C[C@@H]1CCCCO[C@@H](CN(C)Cc2ccc(C(F)(F)F)cc2)[C@@H](C)CN([C@@H](C)CO)C(=O)c2cc(NC(=O)Nc3ccc(C(F)(F)F)cc3)ccc2O1 | active
9 | COc1ccc(NC(=O)Nc2ccc3c(c2)C(=O)N([C@@H](C)CO)C[C@@H](C)[C@@H](CN(C)Cc2ccc(Cl)c(Cl)c2)OCCCC[C@H](C)O3)cc1 | inactive
10 | COc1ccc(S(=O)(=O)N[C@H]2C=C[C@H](CC(=O)NCCc3ccncc3)O[C@H]2CO)cc1 | inactive
11 | C[C@H]1CN([C@@H](C)CO)C(=O)c2cc(-c3cccnc3)cnc2O[C@@H]1CN(C)Cc1ccc(-c2ccccc2)cc1 | inactive
12 | CCCCCCCCc1ccc(-c2ccc(C(=O)O)cc2)cc1 | inactive
13 | C[C@@H]1CN([C@H](C)CO)C(=O)c2cc(NC(=O)Nc3ccc4c(c3)OCO4)ccc2O[C@@H](C)CCCCO[C@H]1CN(C)Cc1ccccc1 | inactive
14 | CCOC(=O)Cn1cnc2ccccc2c1=O | inactive
15 | C[C@H]1CN([C@@H](C)CO)S(=O)(=O)c2ccc(C3=CCCC3)cc2O[C@@H]1CN(C)C(=O)c1cnccn1 | inactive
16 | Cc1noc(C)c1S(=O)(=O)N(C)C[C@H]1Oc2c(NC(=O)NC3CCCCC3)cccc2C(=O)N([C@H](C)CO)C[C@@H]1C | inactive
17 | C[C@@H]1CN([C@H](C)CO)C(=O)Cc2cc(NC(=O)Nc3cccc4ccccc34)ccc2O[C@@H]1CN(C)Cc1ccncc1 | inactive
18 | CCNC(=O)[C@@H]1CCCN1C(=O)[C@H](CCCNC(=N)N)NC(=O)[C@H](CC(C)C)NC(=O)[C@@H](CC(C)C)NC(=O)[C@H](Cc1ccc(O)cc1)NC(=O)[C@H](CO)NC(=O)[C@H](Cc1c[nH]c2ccccc12)NC(=O)[C@H](Cc1cnc[nH]1)NC(=O)[C@@H]1CCC(=O)N1 | inactive
19 | C[C@H](CO)N1C[C@H](C)[C@@H](CN(C)Cc2ccc(C(=O)O)cc2)Oc2ccc(NC(=O)Nc3ccc(C(F)(F)F)cc3)cc2C1=O | inactive
20 | CN(C)CCO[C@@H]1CC[C@@H]2[C@H]1OCCN2S(C)(=O)=O | inactive
21 | C[C@@H]1CN([C@H](C)CO)C(=O)Cc2cc(NC(=O)CCCCCC(=O)Nc3ccccc3N)ccc2O[C@@H]1CN(C)CC1CCCCC1 | active
22 | C[C@@H]1CN([C@@H](C)CO)C(=O)c2cccc(NC(=O)Nc3ccc(F)cc3)c2O[C@H]1CN(C)Cc1ccc(C(F)(F)F)cc1 | inactive
23 | C=CCC[C@@H](Cc1ccc(F)cc1)C(=O)O[C@H](CNC(=O)[C@@H](CC=C)CC(=O)N[C@@H](CO)Cc1ccccc1)c1ccccc1 | inactive
24 | COc1cccc(CNC(=O)C[C@H]2C=C[C@H](NC(=O)C3CCOCC3)[C@@H](CO)O2)c1 | inactive
25 | C[C@@H]1CN([C@H](C)CO)C(=O)c2cccc(NC(=O)c3ccc(-c4nccs4)cc3)c2O[C@@H]1CN(C)C(=O)NC1CCCCC1 | inactive

Row | SMILES | cytotoxicity call
26 | C[C@H](CO)N1C[C@H](C)[C@@H](CN(C)S(=O)(=O)c2ccc(Oc3ccccc3)cc2)OCc2cn(nn2)CCCC1=O | inactive
27 | COC1=C(OC)C(=O)C(C/C=C(\C)CC/C=C(\C)CC/C=C(\C)CC/C=C(\C)CC/C=C(\C)CC/C=C(\C)CC/C=C(\C)CC/C=C(\C)CC/C=C(\C)CCC=C(C)C)=C(C)C1=O | inactive
28 | CN(c1c[nH]c(=O)[nH]c1=O)C1CCCCC1 | inactive
29 | O=C(OC[C@H]1O[C@@H](OC(=O)c2cc(O)c(O)c(O)c2)[C@H](O)[C@@H](O)[C@@H]1O)c1cc(O)c(O)c(O)c1 | inactive
30 | C[C@@H]1CN([C@@H](C)CO)C(=O)c2c(c3ccccc3n2C)-c2ccccc2CO[C@@H]1CN(C)C(=O)[C@H](C)c1ccccc1 | inactive
31 | Cc1ccc(S(=O)(=O)Nc2ccc3c(c2)C(=O)N([C@@H](C)CO)C[C@H](C)[C@H](CN(C)C(=O)Nc2ccccc2)OCCCC[C@H](C)O3)cc1 | inactive
32 | C[C@@H]1CN([C@@H](C)CO)C(=O)c2cc(NC(=O)Nc3ccc(F)cc3)ccc2O[C@@H]1CN(C)Cc1ccc(Cl)c(Cl)c1 | active
33 | C[C@@H]1CCCCO[C@@H](CN(C)C(=O)NC2CCCCC2)[C@H](C)CN([C@@H](C)CO)C(=O)c2cc(NS(=O)(=O)c3ccc(F)cc3)ccc2O1 | inactive
34 | C[C@@H]1CN([C@H](C)CO)C(=O)Cc2cc(NC(=O)Cn3cnnn3)ccc2O[C@H]1CN(C)S(=O)(=O)c1cccs1 | inactive
35 | COc1ccc(S(=O)(=O)N(C)C[C@H]2Oc3ccc(NS(=O)(=O)c4ccc(C)cc4)cc3C(=O)N([C@H](C)CO)C[C@@H]2C)cc1 | inactive
36 | C[C@@H]1CCCCO[C@@H](CN(C)Cc2ccc3c(c2)OCO3)[C@H](C)CN([C@@H](C)CO)C(=O)c2cc(NC(=O)Nc3cccc4ccccc34)ccc2O1 | inactive
37 | C[C@@H]1CN([C@H](C)CO)C(=O)c2cc(NS(=O)(=O)c3ccc(F)cc3)ccc2O[C@@H]1CN(C)Cc1ccc(Oc2ccccc2)cc1 | active
38 | COC(=O)c1c2oc(c1C(=O)OC)C(=O)N(C)Cc1cn(nn1)C[C@H](Cc1ccccc1)NC(=O)N[C@H](CO)CC2 | inactive
39 | C[C@H](CO)N1C[C@H](C)[C@H](CN(C)Cc2ccc(C(=O)O)cc2)Oc2ccc(NS(=O)(=O)c3cn(C)cn3)cc2C1=O | inactive
40 | C[C@H]1CN([C@@H](C)CO)C(=O)Cc2cc(NC(=O)Nc3cccc4ccccc34)ccc2O[C@H]1CN(C)CC1CCCCC1 | active
41 | C[C@@H]1CCCCO[C@@H](CN(C)C(=O)Cc2ccccc2)[C@@H](C)CN([C@@H](C)CO)C(=O)c2cc(NC(=O)Nc3ccc(C(F)(F)F)cc3)ccc2O1 | inactive
42 | COc1ccc(S(=O)(=O)Nc2ccc3c(c2)C(=O)N([C@@H](C)CO)C[C@H](C)[C@@H](CN(C)C(=O)Nc2ccc(F)cc2)OCCCC[C@H](C)O3)cc1 | inactive
43 | C[C@H](CO)N1C[C@H](C)[C@H](CN(C)S(=O)(=O)c2ccc(C(F)(F)F)cc2)OCc2ccccc2-c2ccccc2C1=O | inactive
44 | CC=C(C)C(=O)OC1C(OC(C)=O)C2(CO)C(O)CC3(C)C(=CCC4C5(C)CCC(OC6OC(C(=O)O)C(OC7OC(CO)C(O)C(O)C7O)C(O)C6OC6OC(CO)C(O)C(O)C6O)C(C)(CO)C5CCC43C)C2CC1(C)C (stereo not given) | active
45 | C[C@@H]1CCCCO[C@H](CN(C)C(=O)Nc2ccc(F)cc2)[C@H](C)CN([C@@H](C)CO)C(=O)c2cc(NS(=O)(=O)c3ccccc3)ccc2O1 | inactive
46 | COc1cc2nccc(Oc3ccc(NC(=O)c4cn(C(C)C)c(=O)n(-c5ccc(F)cc5)c4=O)cc3F)c2cc1OC | active
47 | C[C@H]1CN([C@@H](C)CO)C(=O)c2ccccc2-c2ccccc2CO[C@@H]1CN(C)C(=O)Nc1cccc(F)c1 | inactive
48 | C[C@@H]1CCCCO[C@H](CN(C)S(=O)(=O)c2cccs2)[C@H](C)CN([C@@H](C)CO)C(=O)c2cc(NC(=O)Nc3ccccc3)ccc2O1 | inactive
49 | CN1C(=O)c2cc(NS(=O)(=O)c3ccc(F)cc3)ccc2OC[C@@H]2O[C@H](CC(=O)NCC(F)(F)F)CC[C@H]21 | inactive
50 | COc1ccc2c3c([nH]c2c1)[C@H](CO)N(C[C@]13CCN(CC1)CC1CCCCC1)C(=O)Nc1cccc(c1)F | active
